Source: PubChem (National Center for Advancing Translational Sciences (NCATS))
FBPA Giardia inh: inhibitors of Giardia lamblia fructose-1,6-bisphosphate aldolase | A8B2U2 | purified Giardia FBPA | Potency, µM (top dose mostly 59.6 µM), usual class: inhibitors | 290,000 compounds, 0.71% hits; also: nearly all actives have a fitted effect of over 55% in size
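Giardia FBPA (40 nM reagent) was preincubated 10 min at RT with compound (up to 57.5 uM final), then substrate plus GAPDH/TPI/NAD/arsenate coupling system with diaphorase/resazurin was added; resorufin fluorescence (525/598 nm) was read after 20 min.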
LmPK inhibitor: LmPK (Leishmania mexicana) enzyme inhibition; Q27686; purified LmPK, Kinase-Glo ATP luminescence, 1 h; Potency, µM (doses to about 57.5 µM), actives largely listed as inhibitors; 290,000 compounds, 0.37% hits
Target sequence (Q27686 whole entry, looked up): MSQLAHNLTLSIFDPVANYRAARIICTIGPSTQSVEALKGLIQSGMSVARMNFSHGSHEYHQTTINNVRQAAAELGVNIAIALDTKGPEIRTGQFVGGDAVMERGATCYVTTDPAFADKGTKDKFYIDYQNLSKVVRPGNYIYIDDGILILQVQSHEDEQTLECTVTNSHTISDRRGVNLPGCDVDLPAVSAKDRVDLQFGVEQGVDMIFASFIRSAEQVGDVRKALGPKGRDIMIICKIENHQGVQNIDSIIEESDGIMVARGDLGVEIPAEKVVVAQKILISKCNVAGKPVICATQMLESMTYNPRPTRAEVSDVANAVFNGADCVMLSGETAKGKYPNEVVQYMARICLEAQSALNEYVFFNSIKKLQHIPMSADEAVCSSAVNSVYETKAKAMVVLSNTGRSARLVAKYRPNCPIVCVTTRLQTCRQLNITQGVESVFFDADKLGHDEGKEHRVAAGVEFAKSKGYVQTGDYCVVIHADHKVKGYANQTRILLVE
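qHTS format; LmPK 0.1 nM; substrates PEP 0.5 mM and ADP 0.1 mM. One-hour room-temperature incubation, then coupled luciferase luminescence; 0.5 nM enzyme wells mark activation.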
Tb PYK inh: blocks Trypanosoma brucei pyruvate kinase. Potency, µM (top dose mostly 76.8 µM), most hits filed as inhibitors. AID 624173. Q57TT1. 410,000 compounds, 0.12% hits. TbPYK enzyme, Kinase-Glo Plus ATP luminescence, 45 min; also: nearly all actives have a fitted effect of over 50% in size
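TbPYK + substrate in 50 mM TEA pH 7.2, 100 mM KCl, 10 mM MgCl2, 0.05% BSA, 0.01% Tween-20; cpd pinned; ADP 130 uM final; 45 min RT; Kinase-Glo Plus 10 min; luminescence endpoint.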
Cycloheximide cs: affects cycloheximide protein synthesis inhibition readout, counter-screen | cell reporter, cycloheximide protein synthesis inhibition counterscreen | max response, % | 300,000 compounds, 12% hits | AID 2314; in the data active = max response mostly above about 13%, no sharp cut-off; inactive = mostly below about 14%; also: read at 38.3 µM for the half of the compounds with a filed dose
Sm TGR inh: blocks Schistosoma mansoni thioredoxin glutathione reductase; Potency, µM (series often up to 114 µM), most hits filed as inhibitors; purified TGR, DTNB reduction, TNB absorbance 405 nm; 360,000 compounds, 3% hits; AID 485364; also: nearly all actives have a fitted effect of over 60% in size
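Kinetic colorimetric format: TGR-catalysed, NADPH-driven DTNB reduction monitored via TNB absorbance. Enzyme dispensed at 20 nM; compound exposure 15 min at room temperature before reaction start.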
Shiga inhibitor: inhibitors of Shiga toxin in Vero cells. Vero cells, Shiga toxin protein synthesis inhibition reporter. inhibition, % at 38.7 µM. 290,000 compounds, 9.2% hits; in the data active = inhibition mostly above about 28%, no sharp cut-off; inactive = mostly below about 43%
Each line names hits and unclear results; the compound was inactive in the other large screens. The entries come from a sample that favours hits as a whole. Unless noted, calls follow the shape of the dose curve; as a rule, active = well fitted curve in the direction sought with a large enough effect; inconclusive = small, poorly fitted or top-dose-only effect, or another doubt; inactive = no such curve, though single readings can be large; an effect the other way counts as inactive or inconclusive.

Cc1ccc2nc(-c3cccc(S(=O)(=O)N(C)C)c3)cn2c1	FBPA Giardia inh inconclusive, Cycloheximide cs 54, Shiga inhibitor active
COc1ccccc1OCC(=O)N/N=C/c1cccc2cccnc12	none (no result: FBPA Giardia inh)
O=C(O)/C(=C\c1cccc(OCc2ccccc2)c1)c1ccc(F)cc1	none
O=c1oc2ccccc2cc1-c1csc(Cc2nc(-c3ccc(Cl)cc3)cs2)n1	none
CCOC(=O)c1sc(=NC(=O)c2ccc(Cl)s2)n(C)c1C	Cycloheximide cs 31, Shiga inhibitor 59
CCCNC(=O)C1(C)CCCN(C(=O)C2(c3ccc(Cl)cc3)CCCC2)C1 (configuration not stated)	none (no result: FBPA Giardia inh, LmPK inhibitor, Cycloheximide cs, Sm TGR inh, Shiga inhibitor)
O=C(NCc1ccco1)c1ccc(Cn2c(=O)c3ccccc3n(Cc3cccc(Cl)c3)c2=O)cc1	none
COc1ccccc1N1CCN(/N=C/c2ccc(O)c(O)c2)CC1	FBPA Giardia inh inconclusive, Tb PYK inh inconclusive, Cycloheximide cs 38, Sm TGR inh inconclusive, Shiga inhibitor 55
COc1cccc(OC)c1C(=O)Nc1ccc(C(=O)c2ccncc2)cc1	none (no result: FBPA Giardia inh, LmPK inhibitor, Cycloheximide cs, Shiga inhibitor)
CCOC(=O)C1(CCc2ccccc2)CCN(C2CCSCC2)CC1	Sm TGR inh 11µM
COc1ccc2[nH]c(S(=O)Cc3ncc(C)c(OC)c3C)nc2n1 (configuration not stated)	none (no result: FBPA Giardia inh, LmPK inhibitor, Cycloheximide cs, Sm TGR inh, Shiga inhibitor)
CC(=O)c1ccc(S(=O)(=O)Nc2ccc(C(=O)NCC(c3cccs3)N3CCOCC3)cc2)cc1 (configuration not stated)	Sm TGR inh 14µM (no result: FBPA Giardia inh, LmPK inhibitor, Cycloheximide cs, Shiga inhibitor)
Cc1ccc(C)c(NC(=O)CN(C)S(=O)(=O)c2cccc3nsnc23)c1	none (no result: FBPA Giardia inh, LmPK inhibitor, Cycloheximide cs, Shiga inhibitor)
O=C(Cc1ccc(-c2ccccc2)cc1)NCCS(=O)(=O)N1CCN(c2cccc(Cl)c2)CC1	none (no result: FBPA Giardia inh, LmPK inhibitor, Cycloheximide cs, Shiga inhibitor)
O=C1CCC(/C=C/c2ccccc2)=NN1	Cycloheximide cs 17
COc1ccc(NC(=O)c2ccc(NC(=O)C(C)C)cc2)c([N+](=O)[O-])c1	none
Oc1ccccc1N=Nc1ccccc1O	Cycloheximide cs 94, Shiga inhibitor 194
CCOC(=O)c1csc(COc2ccccc2Cl)n1	Cycloheximide cs 32.5, Shiga inhibitor 52.5
Cc1ccc(C)c(N(C)S(=O)(=O)c2ccc3[nH]cc(C(=O)NC4CCCC4)c(=O)c3c2)c1	none (no result: FBPA Giardia inh, LmPK inhibitor, Cycloheximide cs, Shiga inhibitor)
O=C(N/N=C/C=C/c1ccccc1)c1ccccn1	Cycloheximide cs 55, Shiga inhibitor 68
C[C@@H]1C=C[C@](Cc2ccccc2)(C(=O)NCCN2CCOCC2)N1C(=O)c1ccccc1	none (no result: LmPK inhibitor, Tb PYK inh, Cycloheximide cs, Sm TGR inh, Shiga inhibitor)
O=C(N/N=C/c1c(O)n(CCc2ccccc2)c(=O)[nH]c1=O)c1ccccc1	Cycloheximide cs 29.6, Sm TGR inh inconclusive, Shiga inhibitor 30.9
CSc1ncc(C(=O)Nc2ccc(Br)cn2)c(C)n1	Cycloheximide cs 23, Sm TGR inh inconclusive, Shiga inhibitor 56
CCOc1ccc2oc(C(=O)NCC3CCCO3)c(C)c2c1 (configuration not stated)	Cycloheximide cs 45.7, Shiga inhibitor 88.5 (no result: FBPA Giardia inh)
Brc1cccc(OCCSc2ncccn2)c1	Cycloheximide cs 33, Shiga inhibitor 44
Cc1ccccc1-c1noc(-c2ccc(Cl)cc2)n1	Cycloheximide cs 24.0
O=C(N/N=C/c1ccc(F)cc1)c1ccncc1	none (no result: Shiga inhibitor)
Cc1ccsc1-c1cc2nc(NCCCN(C)C)n(C)c(=O)c2s1	none (no result: FBPA Giardia inh, LmPK inhibitor, Cycloheximide cs, Sm TGR inh, Shiga inhibitor)
O=C(Nc1cc(Br)ccc1O)c1cc(-c2ccco2)on1	Shiga inhibitor 59
CN(C)c1ncc(CN2CCC(C(=O)Nc3ccc(-n4cccn4)cc3)CC2)s1	none
O=C(/C=C/c1c(F)cccc1Cl)Nc1ccc(S(=O)(=O)Nc2ncccn2)cc1	none
COc1cccc(CN(C)CC(=O)Nc2cccc(S(=O)(=O)N(C)c3ccccc3)c2)c1OC	none (no result: FBPA Giardia inh, LmPK inhibitor, Cycloheximide cs, Sm TGR inh, Shiga inhibitor)
COc1cccc(NC(=O)COC(=O)c2ccco2)c1	Cycloheximide cs 12, Shiga inhibitor 41
COc1ccc(NC(=O)NCc2ccc(Cl)cc2)cc1	none (no result: FBPA Giardia inh)
COc1cccc2c(=O)n(CC(=O)NC3CCCC3)ccc12	Cycloheximide cs 24
CCc1ccc(-c2cn(-c3nc(C)cc(C)n3)c(=N)o2)cc1	Cycloheximide cs 23
CC1=CCn2c(=O)c3ccccc3c(=O)n2C1	none
O=c1[nH]c2ccc(Br)cc2c(-c2ccccc2)c1CN1CCOCC1	Sm TGR inh 35µM
CSc1ncc(C(C)=O)c(C)n1	none
COc1cccc(C(=O)Nc2ccc(C(=O)c3ccncc3)cc2)c1	Cycloheximide cs 17 (no result: FBPA Giardia inh)
C[C@@H]1CN([C@H](C)CO)C(=O)CCCn2cc(nn2)CO[C@H]1CN(C)S(=O)(=O)c1ccccc1C#N	none (no result: FBPA Giardia inh, LmPK inhibitor, Cycloheximide cs, Sm TGR inh, Shiga inhibitor)
COc1cc2c(=O)n(Cc3ccccc3)c(=O)n(CC(=O)Nc3cc(C(F)(F)F)ccc3Cl)c2cc1OC	none (no result: FBPA Giardia inh, LmPK inhibitor, Cycloheximide cs, Shiga inhibitor)
CN(C)c1ccc(CNc2ncc(Br)cc2Br)cc1	Cycloheximide cs 34, Shiga inhibitor 66
Cc1cccc(N/C(=N/S(=O)(=O)c2ccccc2)c2ccccc2)n1	Cycloheximide cs 15
O=C(Cn1c(=O)n(Cc2ccc(C(=O)NCc3ccccc3Cl)cc2)c(=O)c2ccccc21)Nc1ccc(F)cc1	none (no result: FBPA Giardia inh, LmPK inhibitor, Cycloheximide cs, Shiga inhibitor)
COc1ccccc1/C=N/Nc1nccnc1Cl	LmPK inhibitor 16µM, Cycloheximide cs 35, Shiga inhibitor 66
O=C(CSC1=NCCS1)Nc1nc2c(s1)CCCC2	Cycloheximide cs 39, Shiga inhibitor 99
CC(C(=O)N1CCc2ccccc21)N1CCN(S(=O)(=O)c2ccc3c(c2)OCCCO3)CC1 (configuration not stated)	none (no result: FBPA Giardia inh, LmPK inhibitor, Cycloheximide cs, Sm TGR inh, Shiga inhibitor)
O=C(/C=C/c1ccco1)Nc1cccc(NC(=O)/C=C/c2ccco2)n1	Cycloheximide cs 33.2, Shiga inhibitor 102.5
Cc1cc(=O)[nH]c(N/N=C/c2c[nH]c3ccccc23)n1	FBPA Giardia inh inconclusive, Cycloheximide cs 29
CN(C)/C=N/c1ncc(C(=O)c2ccc(-c3ccccc3)cc2)s1	none
CC(=O)c1cc(-c2ccccc2)n(CC(=O)NC2CCCCCC2)c1C	none (no result: FBPA Giardia inh, LmPK inhibitor, Cycloheximide cs, Shiga inhibitor)
COc1ccccc1NC(=O)c1ncn(-c2ccccc2)n1	none (no result: FBPA Giardia inh, LmPK inhibitor, Cycloheximide cs, Shiga inhibitor)
Cc1ccc(N2Cc3ccccc3C2=S)cc1	Cycloheximide cs 37, Shiga inhibitor 82
